Compounds without any hit were thinned out: in the full panel of roughly 79,000, 15% have a hit. A number with no mark means an inactive call. The source made the active and inactive calls. Rule as the data show it: active = growth inhibition above about 70%; inactive = the rest.

Our source for the growth inhibition values is PubChem BioAssay (NCI).

The nature of experiment [1]: NCI Yeast Anticancer Drug Screen. Data for the rad50 strain (AID 155).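 Also: 0% = growth of vehicle-only cultures of the same strain.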 The settings on record: S. cerevisiae rad50 strain growth inhibition, hits give high values. The procedure, abridged:
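Readout: growth inhibition relative to vehicle-treated cultures. Compound exposure was carried out in a genetically defined yeast strain deficient in DNA damage repair.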

Experiment [2] is described as follows: NCI Yeast Anticancer Drug Screen. Data for the mec2-1 strain (AID 157). The settings on record: S. cerevisiae mec2-1 strain, hits give high values. The procedure, abridged:
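Cells of the genetically defined mec2-1 yeast strain are incubated with test compound. Inhibition of growth is calculated against vehicle-treated controls.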

The nature of experiment [3]: NCI Yeast Anticancer Drug Screen. Data for the sgs1 mgt1 strain (AID 161).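 Also: 0% = growth of cultures given vehicle only.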 The settings on record: S. cerevisiae sgs1 mgt1 strain, hits give high values. The procedure, abridged: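 Read-out: growth inhibition vs vehicle controls. Cells: mutant yeast strain deficient in DNA damage repair.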
A short description of experiment [4]: NCI Yeast Anticancer Drug Screen. Data for the cln2 rad14 strain (AID 165).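 Also: 0% = growth equal to vehicle treated cultures.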 The settings on record: S. cerevisiae cln2 rad14 strain, hits give high values. The procedure, abridged: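 The screen exposed genetically defined yeast (cln2 rad14) to test compounds and scored growth inhibition relative to vehicle-treated controls.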
Experiment [5] can be described thus: NCI Yeast Anticancer Drug Screen. Data for the bub3 strain (AID 167). The settings on record: S. cerevisiae bub3 mutant strain, hits give high values. The procedure, abridged:
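Readout: yeast growth inhibition, expressed relative to vehicle-only wells. The test organism is a mutant strain from a panel with lesions in DNA repair or checkpoint genes.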

Experiment [6] in a line: NCI Yeast Anticancer Drug Screen. Data for the mlh1 rad18 strain (AID 175). Conditions: S. cerevisiae mlh1 rad18 strain growth inhibition, hits give high values. The procedure, abridged:
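Compound-treated yeast growth, normalised to vehicle controls. Strain bears defined DNA repair mutations.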

The mark [7] stands for this setting: at 5.0 µM (retest, dose inferred, filed as 0.5).
Where [8] appears, read: at 50.0 µM (retest, dose inferred, filed as 5.0).

For `CCC(C)(C)c1ccc(OC(=O)C(C)OC(C)=O)cc1` (configuration not stated), the growth inhibition in experiment [1] (setting [7]) is 12%; in experiment [1] (setting [8]), 33%; in experiment [1] (at 50.0 µM), 82% (active); in experiment [2] (setting [7]) it was -5%; in experiment [2] (setting [8]), 48%; in experiment [2] (at 50.0 µM) it was 84.9% (active). Also, the growth inhibition in experiment [3] (setting [7]) is 0%; in experiment [3] (setting [8]), 68%; in experiment [3] (at 50.0 µM), 88% (active); in experiment [4] (setting [7]) it was 1%; in experiment [4] (setting [8]), 21%; in experiment [4] (at 50.0 µM), 49.9%. Besides, the growth inhibition was -5% in experiment [5] (setting [7]); 53% in experiment [5] (setting [8]); 87.2% (active) in experiment [5] (at 50.0 µM); -10% in experiment [6] (setting [7]); 46% in experiment [6] (setting [8]); 86.7% (active) in experiment [6] (at 50.0 µM).

On to `C/C(=N\Nc1ccccn1)c1ccccn1`, for which the growth inhibition in experiment [1] (setting [7]) is 47%; in experiment [1] (setting [8]), 98% (active); in experiment [1] (at 50.0 µM), 98.8% (active); in experiment [2] (setting [7]) it was 61%; in experiment [2] (setting [8]) it was 99% (active); in experiment [2] (at 50.0 µM), 98.7% (active). Further, the growth inhibition was 57% in experiment [3] (setting [7]); 98% (active) in experiment [3] (setting [8]); 99% (active) in experiment [3] (at 50.0 µM); 56% in experiment [4] (setting [7]); 99% (active) in experiment [4] (setting [8]); 97.3% (active) in experiment [4] (at 50.0 µM). The growth inhibition is 53% in experiment [5] (setting [7]); 98% (active) in experiment [5] (setting [8]); 49.9% in experiment [5] (at 50.0 µM); 60% in experiment [6] (setting [7]); 98% (active) in experiment [6] (setting [8]); 98.5% (active) in experiment [6] (at 50.0 µM).

For the compound `CC(C)c1ccc(O)c(O)c(=O)c1` (tested in a mixture with another compound), the growth inhibition in experiment [1] (setting [7]) was 99% (active); in experiment [1] (setting [8]) it was 100% (active); in experiment [1] (at 50.0 µM), 99.5% (active); in experiment [2] (setting [7]) it was 100% (active); in experiment [2] (setting [8]), 100% (active); in experiment [2] (at 50.0 µM), 99.7% (active). For the same compound, the growth inhibition in experiment [3] (setting [7]) is 99% (active); in experiment [3] (setting [8]), 99% (active); in experiment [3] (at 50.0 µM), 99.5% (active); in experiment [4] (setting [7]), 97% (active); in experiment [4] (setting [8]), 99% (active); in experiment [4] (at 50.0 µM), 99.1% (active). Also, the growth inhibition in experiment [5] (setting [7]) is 99% (active); in experiment [5] (setting [8]) it was 100% (active); in experiment [5] (at 50.0 µM), 99.3% (active); in experiment [6] (setting [7]) it was 99% (active); in experiment [6] (setting [8]) it was 99% (active); in experiment [6] (at 50.0 µM), 99.3% (active).

In the case of `Cc1c(N)nc(C2CC(=O)N2CC(N)C(N)=O)nc1C(=O)NC(C(=O)NC(C)C(O)C(C)C(=O)NC(C(=O)NCCc1nc(-c2nc(C(=O)NCCNCC(C)O)cs2)cs1)C(C)O)C(OC1OC(CO)C(O)C(O)C1OC1OC(CO)C(O)C(OC(N)=O)C1O)c1cnc[nH]1` (configuration not stated), the growth inhibition was 94% (active) in experiment [1] (setting [7]); 97% (active) in experiment [1] (setting [8]); 92.7% (active) in experiment [1] (at 50.0 µM); 82% (active) in experiment [2] (setting [7]); 99% (active) in experiment [2] (setting [8]); 93.3% (active) in experiment [2] (at 50.0 µM). Moreover, the growth inhibition in experiment [3] (setting [7]) was 87% (active); in experiment [3] (setting [8]), 98% (active); in experiment [3] (at 50.0 µM) it was 93.3% (active); in experiment [4] (setting [7]), 61%; in experiment [4] (setting [8]), 92% (active); in experiment [4] (at 50.0 µM), 90.6% (active). In addition, the growth inhibition in experiment [5] (setting [7]) was 77% (active); in experiment [5] (setting [8]), 96% (active); in experiment [5] (at 50.0 µM), 93.8% (active); in experiment [6] (setting [7]), 97% (active); in experiment [6] (setting [8]), 98% (active); in experiment [6] (at 50.0 µM) it was 92.5% (active).

Regarding `O=c1oc2ccccc2c(O)c1/C=N\c1nc(-c2ccccc2)cs1`, the growth inhibition in experiment [1] (setting [7]) is 41%; in experiment [1] (setting [8]), 99% (active); in experiment [1] (at 50.0 µM) it was 8.95%; in experiment [2] (setting [7]), 42%; in experiment [2] (setting [8]) it was 99% (active); in experiment [2] (at 50.0 µM), 16.4%. In addition, the growth inhibition in experiment [3] (setting [7]) was 53%; in experiment [3] (setting [8]), 100% (active); in experiment [3] (at 50.0 µM), 31.9%; in experiment [4] (setting [7]) it was 36%; in experiment [4] (setting [8]), 97% (active); in experiment [4] (at 50.0 µM), 36.6%. The growth inhibition in experiment [5] (setting [7]) is 81% (active); in experiment [5] (setting [8]) it was 100% (active); in experiment [5] (at 50.0 µM) it was 17.1%; in experiment [6] (setting [7]), 34%; in experiment [6] (setting [8]) it was 99% (active); in experiment [6] (at 50.0 µM), 91.8% (active).

`COc1ccc(C(c2ccc(OC)cc2)c2ccccc2C(=O)O)cc1`: the growth inhibition in experiment [1] (setting [7]) was -5%; in experiment [1] (setting [8]), 64%; in experiment [1] (at 50.0 µM) it was 37.8%; in experiment [2] (setting [7]) it was -14%; in experiment [2] (setting [8]), 31%; in experiment [2] (at 50.0 µM) it was 27.1%. The growth inhibition in experiment [3] (setting [7]) was 16%; in experiment [3] (setting [8]), 48%; in experiment [3] (at 50.0 µM), 35.1%; in experiment [4] (setting [7]) it was 18%; in experiment [4] (setting [8]), 39%; in experiment [4] (at 50.0 µM), 35.9%. Moreover, the growth inhibition in experiment [5] (setting [7]) was 20%; in experiment [5] (setting [8]), 56%; in experiment [5] (at 50.0 µM) it was 18.1%; in experiment [6] (setting [7]) it was 41%; in experiment [6] (setting [8]), 73% (active); in experiment [6] (at 50.0 µM), 54.9%.

Take `C#C[C@]1(OC(C)=O)CC[C@H]2[C@@H]3CCC4=CC(=O)CC[C@@H]4[C@H]3CC[C@@]21C`: the growth inhibition in experiment [1] (setting [7]) was 4%; in experiment [1] (setting [8]), 16%; in experiment [1] (at 50.0 µM), 97.6% (active); in experiment [2] (setting [7]), 7%; in experiment [2] (setting [8]), 15%; in experiment [2] (at 50.0 µM), 88.3% (active). The growth inhibition was 2% in experiment [3] (setting [7]); 29% in experiment [3] (setting [8]); 97.2% (active) in experiment [3] (at 50.0 µM); 9% in experiment [4] (setting [7]); 22% in experiment [4] (setting [8]); 89.7% (active) in experiment [4] (at 50.0 µM). In addition, the growth inhibition in experiment [5] (setting [7]) was 5%; in experiment [5] (setting [8]), 13%; in experiment [5] (at 50.0 µM), 93.8% (active); in experiment [6] (setting [7]), 3%; in experiment [6] (setting [8]), 19%; in experiment [6] (at 50.0 µM) it was 96.8% (active).

In the case of `CC1Cc2cc(O)c(O)cc2-c2cc(O)c(O)cc2CC1C` (configuration not stated), the growth inhibition is -6% in experiment [1] (setting [7]); 86% (active) in experiment [1] (setting [8]); 72.1% (active) in experiment [1] (at 50.0 µM); -11% in experiment [2] (setting [7]); 89% (active) in experiment [2] (setting [8]); 83.8% (active) in experiment [2] (at 50.0 µM). Besides, the growth inhibition in experiment [3] (setting [7]) was -9%; in experiment [3] (setting [8]) it was 75% (active); in experiment [3] (at 50.0 µM), 80.7% (active); in experiment [4] (setting [7]) it was 7%; in experiment [4] (setting [8]), 85% (active); in experiment [4] (at 50.0 µM) it was 83.4% (active). Further, the growth inhibition was -30% in experiment [5] (setting [7]); 93% (active) in experiment [5] (setting [8]); 79.4% (active) in experiment [5] (at 50.0 µM); -8% in experiment [6] (setting [7]); 93% (active) in experiment [6] (setting [8]); 83.7% (active) in experiment [6] (at 50.0 µM).

On to `c1ccc2c(CCc3ccncc3)c[nH]c2c1`, for which the growth inhibition was 2% in experiment [1] (setting [7]); 78% (active) in experiment [1] (setting [8]); 46.8% in experiment [1] (at 50.0 µM); -4% in experiment [2] (setting [7]); 59% in experiment [2] (setting [8]); 45.1% in experiment [2] (at 50.0 µM). Further, the growth inhibition in experiment [3] (setting [7]) is 11%; in experiment [3] (setting [8]), 82% (active); in experiment [3] (at 50.0 µM) it was 50.1%; in experiment [4] (setting [7]), -13%; in experiment [4] (setting [8]), 69%; in experiment [4] (at 50.0 µM) it was 6.25%. The growth inhibition in experiment [5] (setting [7]) was -10%; in experiment [5] (setting [8]), 75% (active); in experiment [5] (at 50.0 µM), 4.8%; in experiment [6] (setting [7]), -13%; in experiment [6] (setting [8]), 65%; in experiment [6] (at 50.0 µM) it was 57.5%.
